{"source": "ChEMBL document CHEMBL5598561", "about": "“ASAP - In vitro binding kinetics” (2024)", "target": "Nonstructural protein 3 (Zika virus) (UniProt A0A024AXB9)", "sequence (A0A024AXB9 as listed by the source)": "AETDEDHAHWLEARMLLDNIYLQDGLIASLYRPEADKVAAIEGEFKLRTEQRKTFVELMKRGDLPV", "data": [{"molecule": "N#Cc1cc(C(=O)Nc2ccc3c(c2)CNC3)cc(C(F)(F)F)c1", "values": [{"measurement": "pKD", "setting": "PRVABC59, Concentration 1.0 uM, Immobilization level 3900.0 pg/mm2, Rmax 43.0 pg/mm2, ka 266866.495 M-1s-1, kd 1.179 1/s", "value": 5.36}, {"measurement": "pKD", "setting": "PRVABC59, Concentration 10.0 uM, Immobilization level 4900.0 pg/mm2, Rmax 32.0 pg/mm2, ka 534169.763 M-1s-1, kd 0.781 1/s", "value": 5.84}, {"measurement": "pKD", "setting": "PRVABC59, Concentration 10.0 uM, Immobilization level 5500.0 pg/mm2, Rmax 33.0 pg/mm2, ka 604018.636 M-1s-1, kd 0.866 1/s", "value": 5.84}, {"measurement": "pKD", "setting": "PRVABC59, Concentration 10.0 uM, Immobilization level 10000.0 pg/mm2, Rmax 37.0 pg/mm2, ka 362843.113 M-1s-1, kd 0.996 1/s", "value": 5.56}, {"measurement": "pKD", "setting": "PRVABC59, Concentration 10.0 uM, Immobilization level 12000.0 pg/mm2, Rmax 65.0 pg/mm2, ka 232125.016 M-1s-1, kd 0.861 1/s", "value": 5.43}, {"measurement": "pKD", "setting": "PRVABC59, Concentration 10.0 uM, Immobilization level 13000.0 pg/mm2, Rmax 45.0 pg/mm2, ka 383567.228 M-1s-1, kd 0.798 1/s", "value": 5.68}]}, {"molecule": "N[C@H]1Cc2ccc(NC(=O)c3cc(Cl)cc4[nH]ncc34)cc2C1", "values": [{"measurement": "pKD", "setting": "PRVABC59, Concentration 10.0 uM, Immobilization level 3900.0 pg/mm2, Rmax 32.0 pg/mm2, ka 340293.713 M-1s-1, kd 0.278 1/s", "value": 6.09}, {"measurement": "pKD", "setting": "PRVABC59, Concentration 10.0 uM, Immobilization level 4900.0 pg/mm2, Rmax 50.0 pg/mm2, ka 211944.111 M-1s-1, kd 0.288 1/s", "value": 5.87}, {"measurement": "pKD", "setting": "PRVABC59, Concentration 10.0 uM, Immobilization level 5500.0 pg/mm2, Rmax 52.0 pg/mm2, ka 230237.04 M-1s-1, kd 0.293 1/s", "value": 5.9}, {"measurement": "pKD", "setting": "PRVABC59, Concentration 10.0 uM, Immobilization level 10000.0 pg/mm2, Rmax 43.0 pg/mm2, ka 451655.452 M-1s-1, kd 0.518 1/s", "value": 5.94}, {"measurement": "pKD", "setting": "PRVABC59, Concentration 10.0 uM, Immobilization level 12000.0 pg/mm2, Rmax 66.0 pg/mm2, ka 170946.752 M-1s-1, kd 0.316 1/s", "value": 5.73}, {"measurement": "pKD", "setting": "PRVABC59, Concentration 10.0 uM, Immobilization level 13000.0 pg/mm2, Rmax 60.0 pg/mm2, ka 295502.849 M-1s-1, kd 0.406 1/s", "value": 5.86}]}, {"molecule": "CNC(=O)[C@H](Nc1ccc2c(c1)CNC2)c1cccc2[nH]ncc12", "values": [{"measurement": "pKD", "setting": "PRVABC59, Concentration 10.0 uM, Immobilization level 3900.0 pg/mm2, Rmax 32.0 pg/mm2, ka 221759.296 M-1s-1, kd 2.211 1/s", "value": 5}, {"measurement": "pKD", "setting": "PRVABC59, Concentration 10.0 uM, Immobilization level 4900.0 pg/mm2, Rmax 43.0 pg/mm2, ka 260065.267 M-1s-1, kd 2.378 1/s", "value": 5.04}, {"measurement": "pKD", "setting": "PRVABC59, Concentration 10.0 uM, Immobilization level 5500.0 pg/mm2, Rmax 48.0 pg/mm2, ka 212060.721 M-1s-1, kd 2.045 1/s", "value": 5.02}, {"measurement": "pKD", "setting": "PRVABC59, Concentration 10.0 uM, Immobilization level 10000.0 pg/mm2, Rmax 60.0 pg/mm2, ka 93401.957 M-1s-1, kd 2.887 1/s", "value": 4.51}, {"measurement": "pKD", "setting": "PRVABC59, Concentration 10.0 uM, Immobilization level 12000.0 pg/mm2, Rmax 22.0 pg/mm2, ka 158759.097 M-1s-1, kd 1.348 1/s", "value": 5.07}, {"measurement": "pKD", "setting": "PRVABC59, Concentration 10.0 uM, Immobilization level 13000.0 pg/mm2, Rmax 39.0 pg/mm2, ka 126882.155 M-1s-1, kd 1.56 1/s", "value": 4.91}]}, {"molecule": "O=C(Nc1ccc2c(c1)CNC2)c1cc(C(F)(F)F)cc2[nH]ccc12", "values": [{"measurement": "pKD", "setting": "PRVABC59, Concentration 10.0 uM, Immobilization level 3900.0 pg/mm2, Rmax 30.0 pg/mm2, ka 544431.648 M-1s-1, kd 0.73 1/s", "value": 5.87}, {"measurement": "pKD", "setting": "PRVABC59, Concentration 10.0 uM, Immobilization level 4900.0 pg/mm2, Rmax 46.0 pg/mm2, ka 302890.351 M-1s-1, kd 0.564 1/s", "value": 5.73}, {"measurement": "pKD", "setting": "PRVABC59, Concentration 10.0 uM, Immobilization level 5500.0 pg/mm2, Rmax 46.0 pg/mm2, ka 376673.864 M-1s-1, kd 0.583 1/s", "value": 5.81}, {"measurement": "pKD", "setting": "PRVABC59, Concentration 10.0 uM, Immobilization level 10000.0 pg/mm2, Rmax 31.0 pg/mm2, ka 377188.867 M-1s-1, kd 0.653 1/s", "value": 5.76}, {"measurement": "pKD", "setting": "PRVABC59, Concentration 10.0 uM, Immobilization level 12000.0 pg/mm2, Rmax 50.0 pg/mm2, ka 339395.125 M-1s-1, kd 0.433 1/s", "value": 5.89}, {"measurement": "pKD", "setting": "PRVABC59, Concentration 10.0 uM, Immobilization level 13000.0 pg/mm2, Rmax 43.0 pg/mm2, ka 290221.417 M-1s-1, kd 0.559 1/s", "value": 5.71}]}, {"molecule": "NCc1ccc(NC(=O)c2cc(Cl)cc3[nH]ncc23)cc1", "values": [{"measurement": "pKD", "setting": "PRVABC59, Concentration 10.0 uM, Immobilization level 3900.0 pg/mm2, Rmax 39.0 pg/mm2, ka 344993.29 M-1s-1, kd 2.713 1/s", "value": 5.11}, {"measurement": "pKD", "setting": "PRVABC59, Concentration 10.0 uM, Immobilization level 4900.0 pg/mm2, Rmax 52.0 pg/mm2, ka 210233.557 M-1s-1, kd 2.157 1/s", "value": 4.99}, {"measurement": "pKD", "setting": "PRVABC59, Concentration 10.0 uM, Immobilization level 5500.0 pg/mm2, Rmax 46.0 pg/mm2, ka 296422.165 M-1s-1, kd 2.251 1/s", "value": 5.12}, {"measurement": "pKD", "setting": "PRVABC59, Concentration 10.0 uM, Immobilization level 10000.0 pg/mm2, Rmax 40.0 pg/mm2, ka 241734.917 M-1s-1, kd 1.766 1/s", "value": 5.14}, {"measurement": "pKD", "setting": "PRVABC59, Concentration 10.0 uM, Immobilization level 12000.0 pg/mm2, Rmax 57.0 pg/mm2, ka 217368.509 M-1s-1, kd 1.551 1/s", "value": 5.15}, {"measurement": "pKD", "setting": "PRVABC59, Concentration 10.0 uM, Immobilization level 13000.0 pg/mm2, Rmax 45.0 pg/mm2, ka 247269.193 M-1s-1, kd 1.32 1/s", "value": 5.27}]}, {"molecule": "O=C(Nc1ccc2c(c1)CNC2)c1cc(Cl)ccc1-n1ccnc1", "values": [{"measurement": "pKD", "setting": "PRVABC59, Concentration 10.0 uM, Immobilization level 10000.0 pg/mm2, Rmax 38.0 pg/mm2, ka 298408.653 M-1s-1, kd 1.639 1/s", "value": 5.26}, {"measurement": "pKD", "setting": "PRVABC59, Concentration 10.0 uM, Immobilization level 12000.0 pg/mm2, Rmax 63.0 pg/mm2, ka 203693.474 M-1s-1, kd 1.266 1/s", "value": 5.21}, {"measurement": "pKD", "setting": "PRVABC59, Concentration 10.0 uM, Immobilization level 13000.0 pg/mm2, Rmax 40.0 pg/mm2, ka 299200.161 M-1s-1, kd 1.542 1/s", "value": 5.29}]}]}
